Results on 15 molecules are retold here after PubChem BioAssay (NCI).

Holding throughout (experiment): NCI-60 one-dose screen, 48 h (100 = growth as untreated, 0 = no growth, -100 = all killed)
Details in all cases: 10 µM unless noted

The test system of test [1] is HCT-15 colon.
In test [2] the test system is HT29 colon.
The subject of test [3] is SNB-19 CNS.
In test [4] the test system is U251 CNS.
Test [5] relates to PC-3 prostate.
In test [6] the test system is SK-MEL-5 melanoma.
Test [7] relates to UACC-62 melanoma.
In test [8] the test system is SK-MEL-28 melanoma.
The subject of test [9] is SK-MEL-2 melanoma.
Test [10] deals with EKVX NSCLC.
Test [11] relates to SN12C renal.
For test [12], the system named is UO-31 renal.
In test [13] the test system is TK-10 renal.
The subject of test [14] is ACHN renal.
The subject of test [15] is CAKI-1 renal.
Test [16] relates to CCRF-CEM leukemia.
Test [17] relates to MOLT-4 leukemia.
In test [18] the test system is LOX IMVI melanoma.
Test [19] concerns A498 renal.

The panel holds about 83,000 compounds, 20% with a hit somewhere; the sample as a whole holds those more often.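 Compound tested at a single concentration for 48 hours in 96-well plates; a percent growth value below 10 was scored as active.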 Unmarked numbers belong to inactive results. Active and inactive are the calls of the source.

In the case of `COc1cccc2cc(-c3cc4ccccc4[nH]3)/c(=N\NC(=O)c3ccc(Cl)cc3)oc12`, the growth in test [1] was 20.3%; in [2] it was 67%; in test [3], 47.4%; in test [4], 34.6%; in test [5] it was 35.3%; in test [6] it was 48.4%. Also, the growth was 16.1% in test [7]; 42.6% in test [8]; 68.3% in test [9]; 33.8% in [10]; 43% in test [11]; 28% in [12]. Further, the growth in test [13] was 46.7%; in test [14], 17.3%; in test [15] it was 30.7%; in [16] it was 16.6%; in test [17] it was 15.5%.

On to `O=S(=O)(Nc1cccc2ccccc12)c1ccc(-c2cnc(C3CC3)o2)cc1`, for which the growth in test [1] is 14.3%; in test [2], 16.8%; in test [3], 38.8%; in test [4], 23.8%; in test [5], 16.5%; in test [6] it was 7.66% (active). Moreover, the growth is 37.2% in test [7]; 57.7% in test [8]; 72.3% in [9]; 43.1% in test [10]; 34.3% in test [11]; 43.5% in test [12]. Further, the growth in test [13] was 92.6%; in [14], 36.9%; in test [15], 29.9%; in [16] it was 17.6%; in [17], 21.8%.

With `c1cn2c(ccc3nc(-c4cn[nH]c4)c4c(c32)CCCC4)n1`, the growth in test [1] was 35.1%; in test [2] it was 62.4%; in [3], 75.5%; in test [4] it was 56.1%; in [5], 48.3%; in [6], 87.6%. Moreover, the growth in [7] is 33.5%; in test [18] it was 79%; in [8] it was 66%; in test [9], -5.11% (active); in test [10] it was 90.2%; in test [11] it was 59.2%. Also, the growth is 23% in test [12]; 30.8% in test [13]; 26.4% in test [14]; 16.5% in [15]; -4.01% (active) in [19]; 81.2% in test [16]. The growth in [17] was 83.4%.

Turning to `Cc1nn(-c2ccccc2)c2ncnc(N/N=C/c3ccccc3)c12`, the growth in [1] is 85.4%; in [2], 89.1%; in [3], 84.4%; in test [4], 85%; in [5], 85.2%; in test [6] it was 92.2%. Further, the growth in test [7] is 90.6%; in [18] it was 105%; in [8] it was 98.4%; in test [9], 104%; in test [11], 81%; in test [12], 75.3%. For the same molecule, the growth in test [13] is 113%; in test [14], 85.8%; in test [15] it was 102%; in [19], 74.1%; in test [16], 88.3%; in test [17], 87.1%.

Turning to `COc1ccc([C@@H]2c3[nH]c4ccccc4c3C[C@H]3C(=O)N(C4CCN(CC5CCCCC5)CC4)CC(=O)N23)c(OC)c1`, the growth in [1] is 56.5%; in [2], 1.45% (active); in test [3], 86.4%; in test [5] it was 49.3%; in test [6], 73.3%; in [7], 93.9%. Besides, the growth is 54.3% in test [18]; 89.1% in [8]; 95.9% in [9]; 61.6% in test [10]; 81.6% in test [11]; 37.3% in test [12]. Also, the growth in test [13] was 98.2%; in test [14], 81.3%; in test [15], 44.7%; in test [19], 78.9%; in [16], 60.5%; in test [17] it was 46.1%.

Take `CNCc1cccc2c1OCCCCCCC(C)(O)CC(C)(C)S(=O)(=O)c1ccc(cc1)-c1cnc(N)c(n1)C(=O)N2` (stereo not given): the growth in test [1] was -20.6% (active); in [2] it was -8.67% (active); in test [3], 33%; in test [4], -70.9% (active); in test [5] it was 16%; in test [7], 1.85% (active). Besides, the growth in [18] is -59.4% (active); in test [8] it was 13.5%; in test [10], 62.7%; in test [11], 16.6%; in test [12] it was 23.7%; in test [13] it was 65.4%. Also, the growth is 10% (active) in [14], 17.6% in test [15], 4.37% (active) in test [16] and 2.61% (active) in test [17].

For the molecule `COc1ccc2c(c1)c(CC(=O)[Se]CCC#N)c(C)n2C(=O)c1ccc(Cl)cc1`, the growth in test [1] is -64.7% (active); in [2], -31.2% (active); in test [3], -45.2% (active); in test [4], 1.11% (active); in test [5] it was 17.4%; in test [6], -73.4% (active). Besides, the growth in test [7] is 41.3%; in test [18], -50.4% (active); in test [8], -1.32% (active); in [9], 9.95% (active); in test [11] it was -82.6% (active); in test [12] it was -21.7% (active). Also, the growth was -74.7% (active) in test [13]; 5.57% (active) in test [14]; -42.9% (active) in test [19]; 5.22% (active) in test [16]; 0.134% (active) in test [17].

Turning to `NC(=O)c1c(NC(=O)c2ccccc2C(F)(F)F)sc2c1CCC(=O)C2`, the growth in test [1] is 10.7%; in test [2], 18.7%; in [3], 20.8%; in test [6] it was -59.5% (active); in test [7] it was 10.4%; in test [18] it was 19.7%. For the same molecule, the growth in [8] was 42.4%; in [9], 45.5%; in [10], 24.3%; in test [11], 40.3%; in [12] it was -7.49% (active); in [13], 28.1%. Also, the growth in test [14] was 8.24% (active); in [15] it was -2.3% (active); in test [19], 85.9%; in [16], 16.3%; in test [17] it was 19.9%.

As for `Clc1nc2ccccc2nc1-c1nnc(C2CCCCC2)o1`, the growth was 71.7% in test [1]; 109% in test [2]; 98.7% in test [3]; 97.9% in test [4]; 95.8% in test [5]; 98.8% in test [6]. Further, the growth in test [7] is 96.4%; in test [18], 66.6%; in [8] it was 104%; in test [9] it was 102%; in test [10] it was 98.8%; in [12], 92.7%. The growth in test [13] was 105%; in test [14], 99.2%; in test [15], 89.5%; in test [19], 89.3%; in test [16] it was 84.9%; in test [17], 109%.

For `NC(N)=Nc1ccc(Oc2cccc(NC(N)=Nc3ccc(Cl)c(C(F)(F)F)c3)c2)cn1`, the growth was 85.8% in test [1]; 28.9% in [2]; 16.6% in test [3]; 25.6% in test [4]; 13.4% in [5]; 31.9% in test [6]. For the same molecule, the growth in test [7] is 40.2%; in test [18], -59.8% (active); in test [8], 61.6%; in [9], 59.5%; in test [10] it was 65.5%; in test [11] it was 25.2%. Also, the growth was 78.9% in test [12]; 69.3% in test [13]; 88.3% in [14]; 36.7% in [19]; 23.9% in test [16]; 23.6% in test [17].

As to `C=C(C=O)[C@@H]1CC[C@]2(CO)CC[C@]3(C)[C@H](CC[C@@H]4[C@@]5(C)CCCNC(C)(C)[C@@H]5CC[C@]43C)[C@@H]12`, the growth was -8.29% (active) in [1]; -3.52% (active) in [2]; 79.7% in [3]; 29.8% in [4]; 11.4% in [5]; 78% in test [6]. Also, the growth in test [8] is 47.1%; in test [9], 99.5%; in test [10] it was 88.2%; in test [11], 54.6%; in test [12], 78.3%; in test [13] it was 125%. Besides, the growth was 88.9% in test [14], 67.5% in test [15], 2.49% (active) in test [16] and 28% in [17].

Take `Cc1cc(C)cc(C(=O)Nc2cccc(C#Cc3cccc4[nH]nc(N)c34)c2)c1`: the growth in test [1] is 33.8%; in test [2], 41.7%; in [3], 99.5%; in [4], 72.2%; in test [5] it was 33.6%; in test [7] it was 60.5%. Moreover, the growth is 43.2% in test [18]; 72% in test [8]; 89.3% in [10]; 71.5% in test [11]; 62.2% in test [12]; 92.9% in test [13]. Further, the growth in test [14] was 56.2%; in test [15], 55.3%; in [16], 30.5%; in [17] it was 27%.

Take `N/C(=N\C(N)=N\c1nc2ccccc2s1)c1cccc(F)c1`: the growth is 94.6% [5 µM] in test [1]; 111% [5 µM] in test [2]; 96% [5 µM] in [3]; 94.1% [5 µM] in test [4]; 75.5% [5 µM] in [5]; 98.2% [5 µM] in [6]. Besides, the growth in test [7] is 89.1% [5 µM]; in test [18], 83.2% [5 µM]; in test [8], 108% [5 µM]; in test [9], 98% [5 µM]; in [11] it was 76.9% [5 µM]; in test [12], 82.8% [5 µM]. For the same molecule, the growth was 187% [5 µM] in test [13]; 85.9% [5 µM] in test [14]; 84% [5 µM] in [15]; 97.1% [5 µM] in test [19]; 93.9% [5 µM] in test [16]; 84.9% [5 µM] in test [17].

Take `COC(=O)C[Se]C(=O)Cc1c(C)n(C(=O)c2ccc(Cl)cc2)c2ccc(OC)cc12`: the growth in test [1] is 11.5%; in test [2], 9.65% (active); in [3], 31.7%; in test [4] it was 46.2%; in [5], 72.7%; in test [6], 44.9%. Further, the growth is 69.6% in test [7]; -54.9% (active) in test [18]; 62.8% in [8]; 86.8% in test [9]; 15.1% in test [10]; 57.1% in test [11]. Also, the growth in test [12] was 9.87% (active); in test [13] it was 70.6%; in test [14], 53.2%; in [19], 70.6%; in [16], 50.1%.

`CCOC(=O)C(=O)/C(=C\c1ccc(Cl)cc1)C(=O)N1C(=S)NC(=O)C1CC(C)C` (stereo not given): the growth in test [1] is 92.8%; in test [2], 108%; in test [3], 99.1%; in test [4], 101%; in [5] it was 93.6%; in test [6], 92.8%. Further, the growth was 91.5% in [7]; 112% in test [18]; 95.1% in [8]; 112% in test [9]; 91% in [10]; 96.9% in test [11]. In addition, the growth in test [12] was 86.1%; in test [13], 135%; in test [14], 99.5%; in test [15] it was 91.3%; in test [16], 91.2%; in [17], 98.4%.
